# Measurements reported in paper PMC4336329 (PLoS ONE, 2015).
# About 14,000 (4.5%) of roughly 310,000 compounds showed an effect of 50% or more. Effects have a minus sign here. The sample as a whole holds a higher share of strong results than the screen did.
# Biological target: human ether-à-go-go-related gene (hERG) potassium channel (human, UniProt Q12809)
# Assay: primary screen, population patch clamp on CHO cells stably expressing hERG; higher = less effect of the substance
# 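Also: peak tail current of the secondary pulse compared with the same well before compound.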
# Chain of human ether-à-go-go-related gene (hERG) potassium channel (Q12809 whole entry, looked up): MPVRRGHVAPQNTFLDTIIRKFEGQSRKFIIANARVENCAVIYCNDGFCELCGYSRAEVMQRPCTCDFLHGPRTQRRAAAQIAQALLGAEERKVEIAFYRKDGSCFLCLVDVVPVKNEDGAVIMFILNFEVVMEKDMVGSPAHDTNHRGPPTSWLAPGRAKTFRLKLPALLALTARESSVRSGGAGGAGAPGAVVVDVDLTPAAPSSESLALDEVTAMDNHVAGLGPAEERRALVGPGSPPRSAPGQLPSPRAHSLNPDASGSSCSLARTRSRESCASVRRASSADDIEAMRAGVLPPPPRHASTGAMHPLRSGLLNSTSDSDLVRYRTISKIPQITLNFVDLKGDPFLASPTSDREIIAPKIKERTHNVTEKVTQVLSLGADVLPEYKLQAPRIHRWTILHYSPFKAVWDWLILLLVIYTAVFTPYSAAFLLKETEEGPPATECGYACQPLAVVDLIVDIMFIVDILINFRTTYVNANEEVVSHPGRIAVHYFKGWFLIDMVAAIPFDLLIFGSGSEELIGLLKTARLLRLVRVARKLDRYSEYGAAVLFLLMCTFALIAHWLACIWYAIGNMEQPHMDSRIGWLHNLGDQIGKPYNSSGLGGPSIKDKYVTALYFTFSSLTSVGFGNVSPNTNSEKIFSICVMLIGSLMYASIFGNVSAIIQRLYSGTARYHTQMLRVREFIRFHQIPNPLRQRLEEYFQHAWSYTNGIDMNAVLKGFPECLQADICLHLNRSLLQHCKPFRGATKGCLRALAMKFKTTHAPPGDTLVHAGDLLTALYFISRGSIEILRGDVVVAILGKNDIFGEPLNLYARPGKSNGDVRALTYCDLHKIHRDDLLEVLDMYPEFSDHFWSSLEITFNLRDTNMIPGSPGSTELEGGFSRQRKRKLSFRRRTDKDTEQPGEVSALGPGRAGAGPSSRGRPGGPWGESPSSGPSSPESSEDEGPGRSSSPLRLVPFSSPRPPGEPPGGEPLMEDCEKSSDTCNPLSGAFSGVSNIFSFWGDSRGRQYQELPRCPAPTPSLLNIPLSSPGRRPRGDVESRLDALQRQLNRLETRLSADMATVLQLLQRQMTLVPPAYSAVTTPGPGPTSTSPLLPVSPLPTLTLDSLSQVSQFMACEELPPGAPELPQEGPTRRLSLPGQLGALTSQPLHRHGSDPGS
row,SMILES,"hERG current change (%, negative = inhibition) at 10uM [%]"
1,CCOC(=O)c1cc2c(=O)n3ccccc3nc2n(CCCOC)c1=NC(=O)C(C)(C)C,-7.42
2,COc1ccc(-n2cc(CNCCc3nc(C)cc(C)n3)c(-c3ccccc3Cl)n2)cc1,-62.6
3,O=C(Cc1ccccc1)N1CCN(S(=O)(=O)c2cccc([N+](=O)[O-])c2)CC1,-22.2
4,Cc1ccc(-c2ccc(=O)n(CC(=O)NCCCN3CCCCC3C)n2)cc1 (stereo not drawn),-10.3
5,COc1cccc(NC(=O)COc2c(F)c(F)c(C(F)(F)F)c(F)c2F)c1,8.02
6,CC(=O)c1cccc(CN2CCCC(CCC(=O)NCc3ccc(F)c(F)c3)C2)c1 (stereo not drawn),-74.7
7,Cc1cnc(C(=O)N2CCCC(C(=O)c3ccc(C(F)(F)F)cc3)C2)cn1 (stereo not drawn),-17.7
8,CCN1CCN(CC(=O)Nc2nc3ccc(C)cc3s2)CC1,-34.5
9,Cc1ccccc1-n1c(-c2csc(C)c2C)n[nH]c1=S,17.6
10,C/C(=N\Nc1ccc(Cl)cc1)c1c(O)cc(C)oc1=O,15.3
11,O=C(N[C@@H](Cc1ccccc1)C(=O)OCC(=O)N1CCOCC1)c1cccs1,-9.98
12,COC(=O)c1cc(OC)c(OC)cc1NCC(=O)Nc1cccc(C(F)(F)F)c1,13.8
13,CCOC(=O)Cn1cnc2sc(C(=O)OC)c(C)c2c1=O,11.1
14,CCn1nnc(NC(=O)C(C)(c2ccccc2)c2ccccc2)n1,-10.4
15,O=C(Cn1nnc(-c2ccccc2NC(=O)c2ccccc2)n1)Nc1ccc2c(c1)OCCO2,1.49
16,Cc1cccn2c(=O)c3cc(C(=O)NCc4ccco4)c(=N)n(C4CCCCC4)c3nc12,-77.4
17,COC(=O)CN1C(CN2CCOCC2)=Nc2ccc(Br)cc2C1c1ccccc1 (stereo not drawn),-75.3
18,Clc1ccc(SCCOCCN2CCOCC2)cc1.O=C(O)C(=O)O,1.54
19,Cl.O=C(/C=C/c1ccc(Br)o1)NCCCN1CCOCC1,7.91
20,Cc1ccc(NC(=O)Cn2cc(C=O)c3ccccc32)cc1,17.5
21,C#Cc1ccc([C@@H]2C=C(C(=O)Nc3ccccc3)O[C@H](OCC)[C@H]2CCCO)cc1,-22.2
22,CCOc1nc(CC(C)C)c2c(c1C#N)CC(C)(C)OC2,1.14
23,COc1ccc2nc(NC(=O)Cn3cnc4c(=O)n(C)c(=O)n(C)c43)sc2c1,-67.9
24,CN(CC(=O)Nc1ccccc1Br)C(=O)CCc1nc2ccccc2c(=O)[nH]1,-15.8
